{
  "source": "ChEMBL document CHEMBL2218924",
  "about": "“A broad activity screen in support of a chemogenomic map for kinase signalling research and drug discovery” (Biochem J, 2013)",
  "data": [
    {"target": "T1, Ephrin type-A receptor 8 (Homo sapiens) (UniProt P29322)", "T1 sequence (whole entry)": "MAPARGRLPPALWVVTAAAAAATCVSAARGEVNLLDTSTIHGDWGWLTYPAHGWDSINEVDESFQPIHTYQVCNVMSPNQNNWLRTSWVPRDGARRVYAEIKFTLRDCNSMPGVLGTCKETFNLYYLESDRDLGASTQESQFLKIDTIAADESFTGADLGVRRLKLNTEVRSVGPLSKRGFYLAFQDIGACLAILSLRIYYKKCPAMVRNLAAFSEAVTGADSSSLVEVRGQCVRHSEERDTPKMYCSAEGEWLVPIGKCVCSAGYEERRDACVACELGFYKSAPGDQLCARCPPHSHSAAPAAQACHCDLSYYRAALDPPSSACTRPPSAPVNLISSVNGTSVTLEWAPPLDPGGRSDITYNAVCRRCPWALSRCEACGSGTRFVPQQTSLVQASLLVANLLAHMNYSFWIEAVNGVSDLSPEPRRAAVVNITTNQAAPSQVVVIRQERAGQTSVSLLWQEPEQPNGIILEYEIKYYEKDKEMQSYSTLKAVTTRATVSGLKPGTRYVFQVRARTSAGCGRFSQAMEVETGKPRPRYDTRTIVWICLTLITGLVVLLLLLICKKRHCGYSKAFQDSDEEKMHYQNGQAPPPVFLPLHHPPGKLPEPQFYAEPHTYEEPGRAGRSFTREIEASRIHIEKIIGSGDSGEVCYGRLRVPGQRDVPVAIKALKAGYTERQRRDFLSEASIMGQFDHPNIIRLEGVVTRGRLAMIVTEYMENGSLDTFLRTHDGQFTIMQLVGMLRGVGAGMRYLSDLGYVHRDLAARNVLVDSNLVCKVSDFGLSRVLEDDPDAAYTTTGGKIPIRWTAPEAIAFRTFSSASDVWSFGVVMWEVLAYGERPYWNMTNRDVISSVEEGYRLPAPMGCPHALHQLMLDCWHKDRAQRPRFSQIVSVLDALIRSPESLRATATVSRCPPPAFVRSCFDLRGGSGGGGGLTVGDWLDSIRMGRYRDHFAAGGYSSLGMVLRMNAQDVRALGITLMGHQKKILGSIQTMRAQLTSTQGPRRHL", "details": "at 10 µM", "units": {"residual activity": "%"}, "values": [
      {"compound": "CC(C)(C)n1nc(Cc2cccc3ccccc23)c2c(N)ncnc21", "residual activity": 6},
      {"compound": "COc1cc2ncnc(Nc3cccc(Cl)c3)c2cc1OC", "residual activity": 35},
      {"compound": "O=C1C(Cl)=C(N2C(=O)CCC2=O)C(=O)c2ccccc21", "residual activity": 92},
      {"compound": "O=C1Nc2ccc(Cl)cc2/C1=C/c1cc(Cl)c(O)c(Cl)c1", "residual activity": 79},
      {"compound": "COc1cc2nccc(Oc3ccc(NC(=O)Nc4cc(C)on4)c(Cl)c3)c2cc1OC", "residual activity": 1},
      {"compound": "Fc1ccc(-c2nc3n(c2-c2ccncc2)CCS3)cc1", "residual activity": 70},
      {"compound": "O=C1Cc2c([nH]c3ccc(Br)cc23)-c2ccccc2N1", "residual activity": 82},
      {"compound": "Nc1ncnc2c1c(-c1ccc(Oc3ccccc3)cc1)cn2C1CCCC1", "residual activity": 27},
      {"compound": "COc1ccc(-c2cnc3c(-c4ccsc4)cnn3c2)cc1", "residual activity": 99},
      {"compound": "COc1ccc(COc2ccc(Cc3cnc(N)nc3N)cc2OC)cc1", "residual activity": 110},
      {"compound": "O=C(O)/C=C/c1cc(Br)c(Br)c(Br)c1Br", "residual activity": 99},
      {"compound": "O=C(CCCc1ccc(-c2ccccc2F)cc1)Nc1ccc(O)cc1", "residual activity": 94},
      {"compound": "COc1cc2nccc(Oc3ccc(NC(=S)NC(=O)c4ccccc4C)cc3)c2cc1OC", "residual activity": 49},
      {"compound": "Nc1ncnc2c1cnn2-c1ccccc1", "residual activity": 95},
      {"compound": "O=C1NC(=O)c2c1c1c3ccccc3[nH]c1n1cncc21", "residual activity": 93},
      {"compound": "CC(C)[C@H](CO)Nc1nc(Nc2cc(N)cc(Cl)c2)c2ncn(C(C)C)c2n1", "residual activity": 59},
      {"compound": "CC(C)c1nn(-c2c(Cl)cccc2Cl)c2nc(Cc3ccc(OCCO)cc3)[nH]c(=O)c12", "residual activity": 89},
      {"compound": "O=c1cc(N2CCNCC2)oc2c(-c3ccccc3)cccc12", "residual activity": 100},
      {"compound": "CN(C)S(=O)(=O)c1ccc2c(c1)/C(=C/c1cc3c([nH]1)CCCC3)C(=O)N2", "residual activity": 85},
      {"compound": "Nc1n[nH]c2nc3ccccc3nc12", "residual activity": 91},
      {"compound": "COc1ccc2c(c1)c(C1=C(c3c[nH]c4ccccc34)C(=O)NC1=O)cn2CCCN(C)C", "residual activity": 96},
      {"compound": "CCN(CC)CCNC(=O)c1c(C)[nH]c(/C=C2\\C(=O)Nc3ccc(Cl)cc32)c1C", "residual activity": 55},
      {"compound": "CCCC(=O)Oc1ccc2[nH]c(C(=O)c3cc4ccccc4[nH]3)cc2c1", "residual activity": 98},
      {"compound": "O=c1cc(N2CCOCC2)oc2c1ccc1ccccc12", "residual activity": 97},
      {"compound": "NC(=O)Nc1sc(-c2ccc(F)cc2)cc1C(N)=O", "residual activity": 54},
      {"compound": "Nc1ncnc2[nH]nc(Nc3ccc(F)cc3)c12", "residual activity": 43},
      {"compound": "CCCCc1c(-c2ccc(O)cc2)[nH]c2nccnc12", "residual activity": 58},
      {"compound": "COc1cc2c(cc1OC)-c1n[nH]c(Nc3cccc(F)c3)c1C2", "residual activity": 26},
      {"compound": "Cn1sc(=O)n(Cc2ccccc2)c1=O", "residual activity": 84}
    ]},
    {"target": "T2, Ephrin type-B receptor 1 (Homo sapiens) (UniProt P54762)", "T2 sequence (whole entry)": "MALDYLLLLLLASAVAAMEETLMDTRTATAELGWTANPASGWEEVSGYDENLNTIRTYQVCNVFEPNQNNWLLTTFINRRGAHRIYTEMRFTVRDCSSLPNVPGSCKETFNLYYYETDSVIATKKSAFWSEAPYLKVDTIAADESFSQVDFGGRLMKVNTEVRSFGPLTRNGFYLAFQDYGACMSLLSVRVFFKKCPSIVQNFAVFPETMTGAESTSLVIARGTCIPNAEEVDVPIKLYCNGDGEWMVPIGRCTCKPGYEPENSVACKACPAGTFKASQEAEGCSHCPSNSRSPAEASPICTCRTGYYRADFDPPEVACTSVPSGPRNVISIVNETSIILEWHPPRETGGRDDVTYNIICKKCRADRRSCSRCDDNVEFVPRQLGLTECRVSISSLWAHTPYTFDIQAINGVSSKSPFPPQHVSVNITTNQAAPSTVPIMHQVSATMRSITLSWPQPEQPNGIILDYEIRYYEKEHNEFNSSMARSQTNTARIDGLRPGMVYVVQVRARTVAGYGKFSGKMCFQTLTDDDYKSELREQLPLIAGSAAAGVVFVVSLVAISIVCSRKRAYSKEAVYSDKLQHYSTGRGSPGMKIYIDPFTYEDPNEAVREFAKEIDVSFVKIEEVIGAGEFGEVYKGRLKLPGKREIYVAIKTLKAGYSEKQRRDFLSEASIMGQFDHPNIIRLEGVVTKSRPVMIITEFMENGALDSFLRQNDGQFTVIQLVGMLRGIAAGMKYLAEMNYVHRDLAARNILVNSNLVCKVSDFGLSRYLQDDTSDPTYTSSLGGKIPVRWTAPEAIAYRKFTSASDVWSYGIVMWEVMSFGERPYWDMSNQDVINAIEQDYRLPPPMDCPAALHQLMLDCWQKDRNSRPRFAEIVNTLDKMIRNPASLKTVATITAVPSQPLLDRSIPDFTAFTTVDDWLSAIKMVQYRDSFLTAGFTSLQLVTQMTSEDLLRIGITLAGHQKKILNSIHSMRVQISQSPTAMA", "details": "at 1 µM", "units": {"residual activity": "%"}, "values": [
      {"compound": "CC(C)(C)n1nc(Cc2cccc3ccccc23)c2c(N)ncnc21", "residual activity": 13},
      {"compound": "COc1cc2ncnc(Nc3cccc(Cl)c3)c2cc1OC", "residual activity": 84},
      {"compound": "O=C1Nc2ccc(Cl)cc2/C1=C/c1cc(Cl)c(O)c(Cl)c1", "residual activity": 94},
      {"compound": "COc1cc2nccc(Oc3ccc(NC(=O)Nc4cc(C)on4)c(Cl)c3)c2cc1OC", "residual activity": 1},
      {"compound": "O=C1Cc2c([nH]c3ccc(Br)cc23)-c2ccccc2N1", "residual activity": 98},
      {"compound": "Nc1ncnc2c1c(-c1ccc(Oc3ccccc3)cc1)cn2C1CCCC1", "residual activity": 90},
      {"compound": "O=C(O)/C=C/c1cc(Br)c(Br)c(Br)c1Br", "residual activity": 101},
      {"compound": "COc1cc2nccc(Oc3ccc(NC(=S)NC(=O)c4ccccc4C)cc3)c2cc1OC", "residual activity": 86},
      {"compound": "O=C1NC(=O)c2c1c1c3ccccc3[nH]c1n1cncc21", "residual activity": 90},
      {"compound": "CC(C)c1nn(-c2c(Cl)cccc2Cl)c2nc(Cc3ccc(OCCO)cc3)[nH]c(=O)c12", "residual activity": 90},
      {"compound": "O=c1cc(N2CCNCC2)oc2c(-c3ccccc3)cccc12", "residual activity": 100},
      {"compound": "CN(C)S(=O)(=O)c1ccc2c(c1)/C(=C/c1cc3c([nH]1)CCCC3)C(=O)N2", "residual activity": 73},
      {"compound": "COc1ccc2c(c1)c(C1=C(c3c[nH]c4ccccc34)C(=O)NC1=O)cn2CCCN(C)C", "residual activity": 80},
      {"compound": "CCN(CC)CCNC(=O)c1c(C)[nH]c(/C=C2\\C(=O)Nc3ccc(Cl)cc32)c1C", "residual activity": 64},
      {"compound": "CCCC(=O)Oc1ccc2[nH]c(C(=O)c3cc4ccccc4[nH]3)cc2c1", "residual activity": 82},
      {"compound": "O=c1cc(N2CCOCC2)oc2c1ccc1ccccc12", "residual activity": 95},
      {"compound": "CCCCc1c(-c2ccc(OC)cc2)[nH]c2nccnc12", "residual activity": 61},
      {"compound": "Cn1c2ccccc2c2c3c(c4c5ccccc5n(CCC#N)c4c21)CNC3=O", "residual activity": 63},
      {"compound": "NC(=O)Nc1sc(-c2ccc(F)cc2)cc1C(N)=O", "residual activity": 11},
      {"compound": "CCCCc1c(-c2ccc(O)cc2)[nH]c2nccnc12", "residual activity": 64},
      {"compound": "COc1cc2c(cc1OC)-c1n[nH]c(Nc3cccc(F)c3)c1C2", "residual activity": 83},
      {"compound": "Cn1sc(=O)n(Cc2ccccc2)c1=O", "residual activity": 90}
    ]},
    {"target": "T2, Ephrin type-B receptor 1 (Homo sapiens)", "details": "at 10 µM", "units": {"residual activity": "%"}, "values": [
      {"compound": "CC(C)(C)n1nc(Cc2cccc3ccccc23)c2c(N)ncnc21", "residual activity": 0},
      {"compound": "COc1cc2ncnc(Nc3cccc(Cl)c3)c2cc1OC", "residual activity": 24},
      {"compound": "O=C1C(Cl)=C(N2C(=O)CCC2=O)C(=O)c2ccccc21", "residual activity": 93},
      {"compound": "O=C1Nc2ccc(Cl)cc2/C1=C/c1cc(Cl)c(O)c(Cl)c1", "residual activity": 86},
      {"compound": "COc1cc2nccc(Oc3ccc(NC(=O)Nc4cc(C)on4)c(Cl)c3)c2cc1OC", "residual activity": -1},
      {"compound": "O=C1Cc2c([nH]c3ccc(Br)cc23)-c2ccccc2N1", "residual activity": 76},
      {"compound": "Nc1ncnc2c1c(-c1ccc(Oc3ccccc3)cc1)cn2C1CCCC1", "residual activity": 70},
      {"compound": "O=C(O)/C=C/c1cc(Br)c(Br)c(Br)c1Br", "residual activity": 89},
      {"compound": "O=C(CCCc1ccc(-c2ccccc2F)cc1)Nc1ccc(O)cc1", "residual activity": 98},
      {"compound": "COc1cc2nccc(Oc3ccc(NC(=S)NC(=O)c4ccccc4C)cc3)c2cc1OC", "residual activity": 70},
      {"compound": "O=C1NC(=O)c2c1c1c3ccccc3[nH]c1n1cncc21", "residual activity": 74},
      {"compound": "CC(C)c1nn(-c2c(Cl)cccc2Cl)c2nc(Cc3ccc(OCCO)cc3)[nH]c(=O)c12", "residual activity": 84},
      {"compound": "O=c1cc(N2CCNCC2)oc2c(-c3ccccc3)cccc12", "residual activity": 105},
      {"compound": "CN(C)S(=O)(=O)c1ccc2c(c1)/C(=C/c1cc3c([nH]1)CCCC3)C(=O)N2", "residual activity": 64},
      {"compound": "COc1ccc2c(c1)c(C1=C(c3c[nH]c4ccccc34)C(=O)NC1=O)cn2CCCN(C)C", "residual activity": 53},
      {"compound": "CCN(CC)CCNC(=O)c1c(C)[nH]c(/C=C2\\C(=O)Nc3ccc(Cl)cc32)c1C", "residual activity": 24},
      {"compound": "CCCC(=O)Oc1ccc2[nH]c(C(=O)c3cc4ccccc4[nH]3)cc2c1", "residual activity": 108},
      {"compound": "O=c1cc(N2CCOCC2)oc2c1ccc1ccccc12", "residual activity": 89},
      {"compound": "CCCCc1c(-c2ccc(OC)cc2)[nH]c2nccnc12", "residual activity": 61},
      {"compound": "Cn1c2ccccc2c2c3c(c4c5ccccc5n(CCC#N)c4c21)CNC3=O", "residual activity": 63},
      {"compound": "NC(=O)Nc1sc(-c2ccc(F)cc2)cc1C(N)=O", "residual activity": 0},
      {"compound": "CCCCc1c(-c2ccc(O)cc2)[nH]c2nccnc12", "residual activity": 22},
      {"compound": "COc1cc2c(cc1OC)-c1n[nH]c(Nc3cccc(F)c3)c1C2", "residual activity": 43}
    ]}
  ]
}
